Results as given in PubChem BioAssay (EPA / NIEHS).
Records with an inconclusive call do not appear. The source made the active and inactive calls. How the source made its calls: active means hit-call score of the fitted dose curve at least 0.9, where 1 is the maximum; inconclusive means response in the unintended direction; inactive means score below 0.9.

Target: rat Androgen Receptor (AR), Ar (gene 24208) (UniProt P15207)
Experiment: NVS_NR_rAR: NovaScreen (NVS) Nuclear Receptor Binding Assay for rat Androgen Receptor (AR) (AID 2283366)
How it was run: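 Actives from a duplicate single-concentration (25 uM) primary run went on to concentration series. Displacement of radioligand was counted by filtration and scintillation, 18 h post-dose, using prostate extracts from testosterone-pretreated rats, with DMSO as baseline.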

rat Androgen Receptor (AR), Ar (gene 24208), sequence (P15207 whole entry, looked up): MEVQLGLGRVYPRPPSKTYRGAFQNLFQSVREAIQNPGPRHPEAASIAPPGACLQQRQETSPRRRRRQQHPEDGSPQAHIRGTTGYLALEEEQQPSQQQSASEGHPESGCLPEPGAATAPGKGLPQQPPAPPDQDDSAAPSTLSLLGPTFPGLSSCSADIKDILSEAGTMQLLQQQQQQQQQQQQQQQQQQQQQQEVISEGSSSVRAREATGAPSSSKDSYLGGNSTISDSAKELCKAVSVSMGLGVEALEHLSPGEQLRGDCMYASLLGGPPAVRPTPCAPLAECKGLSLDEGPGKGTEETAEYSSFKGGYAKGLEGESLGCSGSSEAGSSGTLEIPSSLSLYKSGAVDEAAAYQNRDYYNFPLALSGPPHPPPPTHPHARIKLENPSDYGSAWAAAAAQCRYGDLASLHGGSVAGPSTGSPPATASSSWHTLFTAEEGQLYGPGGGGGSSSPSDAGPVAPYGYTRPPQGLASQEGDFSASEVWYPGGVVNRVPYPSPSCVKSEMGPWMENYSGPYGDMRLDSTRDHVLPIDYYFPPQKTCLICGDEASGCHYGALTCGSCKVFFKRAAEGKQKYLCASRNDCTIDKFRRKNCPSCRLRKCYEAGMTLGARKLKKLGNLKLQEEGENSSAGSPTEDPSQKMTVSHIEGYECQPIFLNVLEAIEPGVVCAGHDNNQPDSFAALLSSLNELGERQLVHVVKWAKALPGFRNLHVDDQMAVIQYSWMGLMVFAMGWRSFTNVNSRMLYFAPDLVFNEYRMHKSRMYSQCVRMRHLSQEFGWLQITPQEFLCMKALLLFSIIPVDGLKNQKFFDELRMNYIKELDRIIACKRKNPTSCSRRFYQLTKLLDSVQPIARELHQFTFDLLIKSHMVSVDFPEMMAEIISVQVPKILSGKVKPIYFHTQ

| Compound | outcome | AC50 |
| --- | --- | --- |
| O=C1C=CC(=O)c2ccccc21 | inactive | – |
| [Cl][Sn]([c]1ccccc1)([c]1ccccc1)[c]1ccccc1 | – | 2.42 µM (active) |
| OC(Cc1ccccc1Cl)(Cn1[nH]cnc1=S)C1(Cl)CC1 (configuration not stated) | inactive | – |
| Cc1cc(C(C)(C)c2ccc(O)c(C)c2)ccc1O | inactive | – |

Target: guinea pig Sigma Receptor, Non-selective Binding, SIGMAR1 (gene 100135589) (UniProt Q60492)
Experiment: NVS_OR_gSIGMA_NonSelective: NovaScreen (NVS) Nuclear Receptor Binding Assay for guinea pig Sigma Receptor, Non-selective Binding (AID 2283367)
How it was run: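 Test chemicals were screened in duplicate at 25 uM, then in concentration series if active, against radioligand binding to guinea pig brain membranes; filtration and scintillation counting at 1 h measured remaining bound ligand.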

guinea pig Sigma Receptor, Non-selective Binding, SIGMAR1 (gene 100135589), sequence (Q60492 whole entry, looked up): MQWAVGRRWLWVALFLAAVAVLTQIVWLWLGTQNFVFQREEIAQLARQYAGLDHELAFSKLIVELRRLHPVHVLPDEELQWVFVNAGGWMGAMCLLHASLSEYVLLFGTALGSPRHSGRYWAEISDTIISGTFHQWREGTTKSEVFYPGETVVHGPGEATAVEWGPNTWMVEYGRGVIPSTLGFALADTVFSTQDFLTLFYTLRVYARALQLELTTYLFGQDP

| Compound | AC50 |
| --- | --- |
| CCOP(=O)(OCC)OC(=CCl)c1ccc(Cl)cc1Cl | 10.9 µM (active) |
| CCOC(=O)CCN(SN(C)C(=O)Oc1cccc2c1OC(C)(C)C2)C(C)C | 15.8 µM (active) |
| CCCCCCCCCCBr | 0.87 µM (active) |
| CCCCCCCCCCCCN(C)C | 1.51 µM (active) |

Test system: guinea pig Dopamine Transporter (DAT), gene 100714898
Experiment: NVS_TR_gDAT: NovaScreen (NVS) Transporter Assay for guinea pig Dopamine Transporter (DAT) (AID 2283369);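 further: active compounds lower bound radioligand signal relative to DMSO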
How it was run: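 Radioligand displacement on membranes from guinea pig striatum, 2 h exposure, bound label counted by filtration and scintillation. Tested at 25 uM in duplicate, then actives in concentration series to 50 uM; DMSO as negative control.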

| Compound | AC50 |
| --- | --- |
| O=C1C=CC(=O)c2ccccc21 | 5.42 µM (active) |
| CCOP(=O)(OCC)OC(=CCl)c1ccc(Cl)cc1Cl | 25 µM (active) |
| O=[N+]([O-])c1ccc(Nc2ccccc2)cc1 | 4.24 µM (active) |
| Oc1cccc(-c2ccccc2)c1 | 13.9 µM (active) |
| Oc1ccc(Cc2ccc(O)cc2)cc1 | 10.1 µM (active) |
| Cc1ccccc1OP(=O)(Oc1ccccc1)Oc1ccccc1 | 13.9 µM (active) |
| CC(C)N(C(=O)CCl)c1ccccc1 | 11.8 µM (active) |
| Cc1cc(C(C)(C)c2ccc(O)c(C)c2)ccc1O | 6.35 µM (active) |

Target: Peroxisome proliferator-activated receptor gamma (Homo sapiens) (UniProt P37231)
Experiment: NVS_NR_hPPARg: NovaScreen (NVS) Nuclear Receptor Binding Assay for human Peroxisome Proliferator-activated Receptor gamma (PPARg) (AID 2283370)
How it was run: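 Fluorescence polarization readout of ligand binding to extracted human PPARg, measured at 2 h. Duplicate single-point screen at 25 uM, then concentration-series retesting; activity defined as signal loss versus DMSO.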

Peroxisome proliferator-activated receptor gamma (Homo sapiens), sequence (P37231 whole entry, looked up): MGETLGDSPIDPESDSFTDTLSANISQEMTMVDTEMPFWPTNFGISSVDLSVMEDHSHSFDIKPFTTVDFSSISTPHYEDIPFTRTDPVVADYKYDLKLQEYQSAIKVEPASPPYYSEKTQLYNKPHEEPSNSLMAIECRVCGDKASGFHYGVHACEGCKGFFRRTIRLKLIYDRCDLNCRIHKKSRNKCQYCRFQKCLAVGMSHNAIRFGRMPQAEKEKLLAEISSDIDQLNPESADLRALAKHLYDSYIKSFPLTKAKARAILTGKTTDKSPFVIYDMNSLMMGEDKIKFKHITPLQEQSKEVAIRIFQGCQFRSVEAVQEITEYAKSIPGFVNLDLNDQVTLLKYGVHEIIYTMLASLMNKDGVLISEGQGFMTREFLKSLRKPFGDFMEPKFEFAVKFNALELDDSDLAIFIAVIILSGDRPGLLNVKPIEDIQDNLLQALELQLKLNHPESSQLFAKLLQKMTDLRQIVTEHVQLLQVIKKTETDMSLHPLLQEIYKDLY

| Compound | outcome | AC50 |
| --- | --- | --- |
| COc1ccccc1N | inactive | – |
| O=C(O)COc1cc(Cl)c(Cl)cc1Cl | – | 7.47 µM (active) |
| O=S1OC[C@@H]2[C@H](CO1)[C@]1(Cl)C(Cl)=C(Cl)[C@@]2(Cl)C1(Cl)Cl (some centres not stated) | – | 14.9 µM (active) |
| COCCl | – | 4.2 µM (active) |
| CCC[CH2][Sn]([CH2]CCC)([CH2]CCC)[CH2]CCC | inactive | – |
| Cc1cc(Cl)ccc1OC(C)C(=O)O (configuration not stated) | inactive | – |
| CC(=Cc1ccccc1)[N+](=O)[O-] | inactive | – |
| Oc1c(Br)cc(Br)cc1Br | inactive | – |
| CC(C)N(C(=O)CCl)c1ccccc1 | inactive | – |
| O=[N+]([O-])c1ccccc1O | inactive | – |
| CCOCn1c(-c2ccc(Cl)cc2)c(C#N)c(Br)c1C(F)(F)F | inactive | – |

Target: human Dopamine Transporter (DAT), SLC6A3 (gene 6531) (UniProt Q01959)
Experiment: NVS_TR_hDAT: NovaScreen (NVS) Transporter Assay for human Dopamine Transporter (DAT) (AID 2283374);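 further: activity means loss of bound radioligand signal relative to DMSO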
How it was run: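 Extracted human SLC6A3 protein incubated 1 h with radioligand and test chemical; bound fraction separated on filters and counted. Single 25 uM duplicate screen preceded concentration-response follow-up; positive and negative controls on every plate.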

human Dopamine Transporter (DAT), SLC6A3 (gene 6531), sequence (Q01959 whole entry, looked up): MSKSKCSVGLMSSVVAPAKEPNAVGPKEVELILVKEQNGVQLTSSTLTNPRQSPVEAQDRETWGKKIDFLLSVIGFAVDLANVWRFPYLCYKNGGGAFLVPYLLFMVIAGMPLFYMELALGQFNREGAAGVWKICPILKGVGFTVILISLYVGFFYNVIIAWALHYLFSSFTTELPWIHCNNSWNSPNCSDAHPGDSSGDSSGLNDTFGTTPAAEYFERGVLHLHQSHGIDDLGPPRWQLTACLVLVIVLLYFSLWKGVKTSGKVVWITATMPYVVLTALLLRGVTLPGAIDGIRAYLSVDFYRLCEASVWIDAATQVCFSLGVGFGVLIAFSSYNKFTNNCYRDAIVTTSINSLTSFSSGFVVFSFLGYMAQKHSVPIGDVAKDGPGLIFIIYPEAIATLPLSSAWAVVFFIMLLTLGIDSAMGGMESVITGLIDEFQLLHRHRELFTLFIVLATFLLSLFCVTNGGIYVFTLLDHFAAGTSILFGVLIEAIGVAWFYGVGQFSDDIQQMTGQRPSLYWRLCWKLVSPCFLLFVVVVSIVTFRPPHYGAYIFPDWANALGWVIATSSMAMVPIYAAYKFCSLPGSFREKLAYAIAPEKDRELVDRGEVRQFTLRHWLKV

| Compound | AC50 |
| --- | --- |
| CC(C)=CC1C(C(=O)OCc2cccc(Oc3ccccc3)c2)C1(C)C (configuration not stated) | 17.2 µM (active) |
| [Cl][Sn]([c]1ccccc1)([c]1ccccc1)[c]1ccccc1 | 2.89 µM (active) |
| CCOP(=O)(OCC)OC(=CCl)c1ccc(Cl)cc1Cl | 25 µM (active) |
| O=[N+]([O-])c1ccc(Nc2ccccc2)cc1 | 5.62 µM (active) |
| Cc1ccc(OP(=O)(Oc2ccc(C)cc2C)Oc2ccc(C)cc2C)c(C)c1 | 17.4 µM (active) |
| Oc1cccc(-c2ccccc2)c1 | 10.6 µM (active) |
| Oc1ccc(Cc2ccc(O)cc2)cc1 | 9.05 µM (active) |
| Cc1ccccc1OP(=O)(Oc1ccccc1)Oc1ccccc1 | 2.25 µM (active) |
| CC(C)N(C(=O)CCl)c1ccccc1 | 11.1 µM (active) |
| Cc1cc(C(C)(C)c2ccc(O)c(C)c2)ccc1O | 1.62 µM (active) |

Target: rat Serotonin Transporter (SERT), Slc6a4 (gene 25553) (UniProt P31652)
Experiment: NVS_TR_rSERT: NovaScreen (NVS) Transporter Assay for rat Serotonin Transporter (SERT) (AID 2283375)
How it was run: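 Radioligand binding with competitive displacement on rat forebrain membrane preparations, counted by filtration and scintillation after 1 h. Primary single-point duplicates at 25 uM; active chemicals followed up in concentration-response. DMSO served as baseline.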

rat Serotonin Transporter (SERT), Slc6a4 (gene 25553), sequence (P31652 whole entry, looked up): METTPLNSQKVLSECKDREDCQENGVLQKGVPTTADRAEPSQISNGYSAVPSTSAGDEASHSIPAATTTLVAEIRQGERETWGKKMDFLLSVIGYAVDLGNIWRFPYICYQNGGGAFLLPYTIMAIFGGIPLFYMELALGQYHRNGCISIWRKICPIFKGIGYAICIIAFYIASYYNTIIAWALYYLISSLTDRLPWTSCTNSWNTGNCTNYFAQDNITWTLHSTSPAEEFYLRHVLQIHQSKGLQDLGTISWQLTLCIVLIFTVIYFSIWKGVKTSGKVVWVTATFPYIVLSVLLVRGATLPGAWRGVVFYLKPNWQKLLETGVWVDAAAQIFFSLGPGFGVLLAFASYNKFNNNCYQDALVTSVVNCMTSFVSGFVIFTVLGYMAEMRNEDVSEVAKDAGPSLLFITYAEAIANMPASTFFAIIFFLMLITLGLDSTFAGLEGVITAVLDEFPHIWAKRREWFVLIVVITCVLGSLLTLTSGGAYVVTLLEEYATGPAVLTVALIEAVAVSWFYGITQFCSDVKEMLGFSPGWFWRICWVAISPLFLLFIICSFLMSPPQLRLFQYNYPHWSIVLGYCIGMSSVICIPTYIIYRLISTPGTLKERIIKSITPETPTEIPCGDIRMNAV

| Compound | AC50 | outcome |
| --- | --- | --- |
| O=C1C=CC(=O)c2ccccc21 | 28.9 µM (active) | – |
| Cc1ccc(CCl)cc1 | 16.6 µM (active) | – |
| Nc1nc(N)nc(Cl)n1 | – | inactive |
| N#Cc1ccccc1N | 17.6 µM (active) | – |
| O=[N+]([O-])c1cccc2ccccc12 | 9.17 µM (active) | – |
